Test [1] has as its target Calcium and integrin-binding protein 1 (Homo sapiens) (UniProt Q99828). Briefly: Primary qHTS for Identification of Calcium Integrin Binding Protein 1 (CIB1) Competitor (AID 1508620).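 Further: GST tagged CIB1 binding a fluorescein labelled alphaIIb integrin peptide tracer; top concentration of the series differs between compounds.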 As to conditions: CIB1-GST / FITC-alphaIIb peptide fluorescence polarization; series mostly up to 114 µM. Put shortly:
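Fluorescence polarization competition: CIB1-GST (1 uM final) preincubated with compound 15 min at room temperature, then FITC-labeled alphaIIb peptide (100 nM final) added for another 15 min. Polarization read at Ex 480/Em 540.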
(qHTS replaces the single test concentration by a dilution series.)

Test [2] concerns the target Cytochrome P450 2D6 (Homo sapiens) (UniProt P10635). Briefly: Cytochrome P450 family 2 subfamily D member 6 (CYP2D6) small molecule antagonists: luciferase biochemical (cell-free) qHTS assay (AID 1645840; active means well fitted curve in the direction sought with a large enough effect in the repeat runs; an effect the other way counts as inactive or inconclusive; further: nearly all actives have a fitted effect of over 55% in size; further: potency means the concentration at half of the fitted maximal effect). As to conditions: P450-Glo CYP2D6 enzyme, luciferin luminescence, 1 h; series mostly up to 57.4 µM. Summed up: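 P450-Glo luminescent screen: recombinant CYP2D6 enzyme–proluciferin substrate mix preincubated with compound 10 min at room temperature, then NADPH regeneration added for 1 h at room temperature. Detection reagent added for 20 min; luciferin light read as relative luminescence units.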

The target of test [3] is Cytochrome P450 2C9 (Homo sapiens) (UniProt P11712). The experiment in a line: Cytochrome P450 family 2 subfamily C member 9 (CYP2C9) small molecule antagonists: luciferase biochemical (cell-free) qHTS assay (AID 1645842; active means well fitted curve in the direction sought with a large enough effect in the repeat runs; an effect the other way counts as inactive or inconclusive; further: nearly all actives have a fitted effect of over 55% in size; further: potency means the concentration at half of the fitted maximal effect). As to conditions: P450-Glo CYP2C9 enzyme assay, luciferin luminescence; series mostly up to 57.4 µM. Put shortly:
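Luminescence, after 20 min with luciferin detection reagent, reflected CYP2C9 turnover during a 1 h NADPH-driven reaction at 37C. Enzyme-substrate mix contained 0.4% bovine serum albumin and was preincubated with compound 10 min at room temperature.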

The nature of test [4]: Primary qHTS for inhibitors of nuclear receptor binding SET domain protein 2 (NSD2) in an isogenic RCH-ACV NSD2 p.E1099K mutant (9B) (AID 1645876). Further: nearly all actives have a fitted effect of over 70% in size. Further: potency means the concentration at half of the fitted maximal effect. As to conditions: RCH-ACV (leukaemia line) NSD2 E1099K (9B) viability, CellTiter-Glo, 72 h; series mostly up to 44.9 µM.
Test [5] addresses N-terminal Xaa-Pro-Lys N-methyltransferase 1 (Homo sapiens) (UniProt Q9BV86). The experiment in a line: Confirmatory qHTS for Inhibitors of N-terminal methyltransferase 1 (NTMT1): MTaseGlo Assay (AID 1645874). Further: nearly all actives have a fitted effect of over 65% in size. Further: potency means the concentration at half of the fitted maximal effect. The following applies: NTMT1 enzyme, MTase-Glo SAH luminescence; series mostly up to 100 µM. Summed up:
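qHTS format: NTMT1 125 nM, SAM 100 uM, peptide SPKRIA 1 uM final; 15 min compound preincubation, 30 min reaction at room temperature. MTase-Glo luminescence.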

Where “and” joins values, the source holds several entries; their conditions need not be identical. Equal entries are not always repeated. Inconclusive results are not listed. A structure can be active in one record and inactive in another. Calls of active or inactive are those of the source. Unless noted, the call rests on the fitted dose curve; in most records, active means well fitted curve in the direction sought with a large enough effect; inconclusive means small, poorly fitted or top-dose-only effect, or another doubt; inactive means no such curve, though single readings can be large; an effect the other way counts as inactive or inconclusive.

Sequence of Cytochrome P450 2C9 (Homo sapiens) (P11712 whole entry, looked up): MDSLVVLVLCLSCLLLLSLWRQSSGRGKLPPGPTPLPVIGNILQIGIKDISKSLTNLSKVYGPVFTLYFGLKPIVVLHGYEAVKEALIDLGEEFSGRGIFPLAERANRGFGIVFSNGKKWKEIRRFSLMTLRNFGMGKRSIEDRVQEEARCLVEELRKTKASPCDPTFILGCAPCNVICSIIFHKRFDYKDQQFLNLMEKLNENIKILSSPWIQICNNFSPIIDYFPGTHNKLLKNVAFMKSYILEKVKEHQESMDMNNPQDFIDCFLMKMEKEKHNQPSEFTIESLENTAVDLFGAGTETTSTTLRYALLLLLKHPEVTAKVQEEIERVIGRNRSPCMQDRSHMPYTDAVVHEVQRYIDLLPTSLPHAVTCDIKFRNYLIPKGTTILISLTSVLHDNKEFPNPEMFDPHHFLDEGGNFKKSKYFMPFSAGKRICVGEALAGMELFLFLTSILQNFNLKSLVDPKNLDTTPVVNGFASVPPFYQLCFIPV
Sequence of N-terminal Xaa-Pro-Lys N-methyltransferase 1 (Homo sapiens) (Q9BV86 whole entry, looked up): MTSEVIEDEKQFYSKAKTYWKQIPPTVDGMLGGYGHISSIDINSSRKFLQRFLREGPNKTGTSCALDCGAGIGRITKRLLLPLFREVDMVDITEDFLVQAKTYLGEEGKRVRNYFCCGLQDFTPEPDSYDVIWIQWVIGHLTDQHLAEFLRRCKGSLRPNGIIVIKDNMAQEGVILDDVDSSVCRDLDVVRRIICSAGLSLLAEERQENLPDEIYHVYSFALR
Sequence of Calcium and integrin-binding protein 1 (Homo sapiens) (Q99828 whole entry, looked up): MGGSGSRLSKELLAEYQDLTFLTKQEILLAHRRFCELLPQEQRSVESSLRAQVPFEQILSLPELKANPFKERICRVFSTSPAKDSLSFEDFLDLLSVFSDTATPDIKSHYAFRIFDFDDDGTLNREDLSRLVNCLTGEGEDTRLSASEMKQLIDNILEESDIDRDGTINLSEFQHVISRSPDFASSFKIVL
Sequence of Cytochrome P450 2D6 (Homo sapiens) (P10635 whole entry, looked up): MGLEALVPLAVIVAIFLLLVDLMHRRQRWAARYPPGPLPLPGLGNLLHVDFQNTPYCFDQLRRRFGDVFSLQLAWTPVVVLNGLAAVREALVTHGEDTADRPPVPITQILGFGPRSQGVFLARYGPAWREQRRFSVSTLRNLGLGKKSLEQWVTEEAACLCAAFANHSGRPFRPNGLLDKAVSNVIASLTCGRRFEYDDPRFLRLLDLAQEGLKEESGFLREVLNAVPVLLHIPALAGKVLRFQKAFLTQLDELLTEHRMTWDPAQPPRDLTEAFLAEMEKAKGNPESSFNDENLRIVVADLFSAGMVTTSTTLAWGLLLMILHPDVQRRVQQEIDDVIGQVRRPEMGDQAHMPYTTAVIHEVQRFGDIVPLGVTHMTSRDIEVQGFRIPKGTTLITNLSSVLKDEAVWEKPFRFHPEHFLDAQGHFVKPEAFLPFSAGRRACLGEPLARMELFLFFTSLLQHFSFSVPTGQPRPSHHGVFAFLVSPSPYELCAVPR

Consider `CNC(=O)c1ccccc1Nc1nc(Nc2ccc3c(c2OC)CCCC(N2CCN(CCO)CC2)C3)ncc1Cl` (centres undefined), for which the Potency entry in test [1] and in test [3] was “inactive” in each case. Further, the figures for the Potency in test [2] and in test [4] were 15.1 µM (active) and 6.49 µM (active), respectively.

On to `COc1ccc(CCO[C@@H]2CCCC[C@H]2N2CC[C@@H](O)C2)cc1OC`, for which the Potency entry in test [1], in test [3] and in test [4] was “inactive” each time. Further, the Potency in test [2] is 10.7 µM (active).

For the molecule `COc1c(Nc2ncc(Cl)c(N[C@H]3[C@@H](C(N)=O)[C@@H]4C=C[C@H]3C4)n2)ccc2c1CC[C@@H](N1CCOCC1)CC2`, the Potency result in test [1] is “inactive”. The Potency in test [2] is 19 µM (active); in test [3], 6.01 µM (active); in test [4], 3.25 µM (active).

Consider `CN(C)C/C=C/C(=O)Nc1cc2c(Nc3ccc(F)c(Cl)c3)ncnc2cc1OC1CCOC1` (centres undefined), for which the Potency result in test [1] and in test [2] was “inactive” in each case. For the same molecule, the Potency in test [3] is 15.1 µM (active); in test [5], 20 µM (active); in test [4], 2.3 µM (active).

Regarding `COc1cc2c(NC3CCN(CC4CCCCC4)CC3)nc(N3CCCN(C(C)C)CC3)nc2cc1OCCCN1CCCCC1`, the Potency entry in test [1] and in test [3] was “inactive” in each case. Besides, the Potency in test [2] is 12 µM (active); in test [5], 34.5 µM (active); in test [4] it was 2.58 µM (active) and 5.25 µM (active).

As to `CCCCc1ccc(C(=O)Nc2cc(-c3ccc(Cl)cc3)nn2-c2ccc(Cl)cc2)cc1`, the Potency result in test [1], in test [2], in test [3] and in test [4] was “inactive” in each case.

Regarding `COc1cccc(-c2cc(NCc3ccc4c(c3)OCO4)nc(N)n2)c1`, in test [1], the Potency result was “inactive”. The Potency in test [2] was 0.756 µM (active); in test [3] it was 2.68 µM (active); in test [4], 0.205 µM (active).

Consider `Cc1ccc(C(=O)N(CCCN)C(c2oc3cc(Cl)ccc3c(=O)c2Cc2ccccc2)C(C)C)cc1` (centres undefined), for which the Potency entry in test [1] and in test [4] was “inactive” in each case. Besides, the Potency in test [2] and in test [3] was 10.7 µM (active) in each case.

Take `COc1cc(C(=O)NC2CCN(C)CC2)c(F)cc1Nc1ncc2c(n1)N(C1CCCC1)CC(F)(F)C(=O)N2C`: the Potency result in test [1] and in test [2] was “inactive” each time. The Potency in test [3] was 5.35 µM (active); in test [4], 0.059 µM (active).

For the molecule `COc1ccc(F)cc1-c1cc(NC(=O)[C@@H]2CCCNC2)ncc1Cl`, the Potency entry in test [1] and in test [2] was “inactive” throughout. Moreover, the Potency is 1.34 µM (active) in test [3] and 0.0649 µM (active) in test [4].

As to `Cc1c[nH]c2nccc(Oc3c(F)cc(Nc4cc(Cl)nc(N)n4)cc3F)c12`, in test [1], the Potency entry was “inactive”. For the same molecule, the Potency in test [2] is 6.74 µM (active); in test [3], 15.1 µM (active); in test [4] it was 0.728 µM (active).

As for `CCCN1CCC(c2cccc(S(C)(=O)=O)c2)CC1`, the Potency entry in test [1], in test [3] and in test [4] was “inactive” throughout. Moreover, in test [2], the Potency was 8.49 µM (active).

In the case of `O=C(NCc1ccccn1)Nc1nnc(-c2ccco2)o1`, the Potency result in test [1], in test [2], in test [3] and in test [4] was “inactive” in each case.

Turning to `Cc1[nH]c2ccccc2c1C1=C(NCCc2ccc(F)cc2)C(=O)N(C)C1=O`, the Potency entry in test [1] is “inactive”. The results for the Potency in test [2], in test [3] and in test [4] were 4.25 µM (active), 0.379 µM (active) and 6.49 µM (active), respectively.

In the case of `CC(C)[C@@](C)(O)[C@@H]1CN(c2nc(-c3[nH]nc4ncccc34)c(F)cc2Cl)CCN1`, the Potency result in test [1] is “inactive”. In addition, the Potency in test [2] was 0.849 µM (active); in test [3], 12 µM (active); in test [4], 6.49 µM (active).

Regarding `Cn1c2ccc(F)cc2c2c(C(=O)N3CCCC3)cn(-c3ccccc3)c(=O)c21`, the Potency result in test [1], in test [2] and in test [4] was “inactive” each time. Moreover, in test [3], the Potency was 1.51 µM (active).

Take `c1ccc(N2CCN(CCc3nn[nH]n3)CC2)cc1`: the Potency result in test [1], in test [2] and in test [4] was “inactive” throughout. Also, the Potency in test [3] is 9.52 µM (active).

Take `Cc1cc(C)c(CNC(=O)c2cc(-c3ccc(CN4CCOCC4)cc3)cc3c2cnn3C2CCCC2)c(=O)[nH]1`: the Potency result in test [1] and in test [2] was “inactive” each time. Further, the Potency in test [3] was 2.39 µM (active); in test [4] it was “inactive and 18.6 µM (active)”.

`CCN(Cc1cccnc1)C(=O)CN(c1ccc(OC)nc1)S(=O)(=O)c1ccccc1C`: the Potency result in test [1], in test [2] and in test [4] was “inactive” each time. Moreover, in test [3], the Potency is 19 µM (active).

Take `Cc1cccc(S(=O)(=O)N2CCC[C@@H]2CCN2CCC(C)CC2)c1`: the Potency entry in test [1], in test [3] and in test [4] was “inactive” in each case. Moreover, in test [2], the Potency is 2.39 µM (active).

Consider `O=C(Nc1ccc(S(=O)(=O)C(F)(F)F)cc1)C1=CCN(c2ncccc2C(F)(F)F)CC1`, for which the Potency entry in test [1] and in test [5] was “inactive” each time. In addition, the figures for the Potency in test [2], in test [3] and in test [4] were 7.56 µM (active), 3.01 µM (active) and 7.28 µM (active), respectively.

Turning to `Cc1ccc(-c2ccc3ncc4c(c3n2)n(C2CCN(C(=O)[C@H](C)O)CC2)c(=O)n4C)cn1`, the Potency entry in test [1] and in test [2] was “inactive” throughout. Also, the results for the Potency in test [3], in test [5] and in test [4] were 10.7 µM (active), 39.8 µM (active) and 0.0742 µM (active), respectively.

Take `O=C(COc1cccc2c(=O)[nH]ccc12)c1ccccc1`: the Potency result in test [1], in test [2] and in test [4] was “inactive” in each case. Further, in test [3], the Potency is 8.49 µM (active).

For the molecule `CCC(Nc1ncnc2nc[nH]c12)c1nc2cccc(F)c2c(=O)n1-c1ccccc1` (centres undefined), the Potency result in test [1] and in test [2] was “inactive” in each case. Besides, the Potency in test [3] is 13.5 µM (active); in test [4], 0.0728 µM (active).

Take `CCS(=O)(=O)N1CCN(c2ccc(Nc3ncc(C(N)=O)c(NC4CC4)n3)cc2)CC1`: the Potency entry in test [1] and in test [2] was “inactive” each time. In addition, the Potency in test [3] was 19 µM (active); in test [4], 230 nM (active) and 417 nM (active).

For the origin of these results see PubChem BioAssay (NCATS).
